PubChem BioAssay AID1259249 (Broad Institute, 2017)
Where “and” joins values, the source holds several entries; their conditions need not be identical. Equal values may be shown once. In all, about 86,000 compounds went through this assay and about 220 (0.26%) were called active.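 The calls were made as follows: active = mean growth activity at or below -80% and every replicate also at or below -80%; inconclusive = mean at or below -80% but some replicate above -80%; inactive = mean growth activity above -80%.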 Shown is part of a subset that was picked to be rich in actives.

Experiment: C. difficile growth inhibitors, primary screen, HTS (AID 1259249);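 also: 0% = DMSO wells and -100% = levofloxacin 16 µg/mL wells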
Details: Clostridium difficile clinical isolate growth, OD600, 24 h; stronger effect = lower value; screened at 16 µg/mL (by protocol)

Row | SMILES | growth activity, negative = inhibition
1 | O=C(C[C@@H]1CC[C@@H](NC(=O)c2cccnc2)[C@H](CO)O1)NCCN1CCCCC1 | -5.37% (inactive)
2 | CC(=O)N1[C@H](CO)[C@H](c2ccccc2)[C@H]1CN(C(=O)c1ccccc1F)C(C)C | 2.62% (inactive)
3 | COC(=O)[C@@H]1[C@@H](CO)[C@@H]2Cn3c(ccc(-c4ccc(OC)cc4)c3=O)[C@@H]2N1S(C)(=O)=O | -4.77% (inactive)
4 | C[C@@H]1CN([C@H](C)CO)C(=O)c2cc(NC(=O)Nc3ccc(C(F)(F)F)cc3)ccc2O[C@@H](C)CCCCO[C@@H]1CN(C)Cc1ccc(C(F)(F)F)cc1 | 0.541% (inactive)
5 | C[C@@H]1CCCCO[C@@H](CN(C)C(=O)CCC(F)(F)F)[C@H](C)CN([C@@H](C)CO)C(=O)c2cc(NC(=O)CCCN(C)C)ccc2O1 | 2.21% (inactive)
6 | CCCNC(=O)C[C@H]1C[C@H]2c3cc(NC(=O)NC4CCCCC4)ccc3O[C@H]2[C@H](CO)O1 | -4.2% (inactive)
7 | N#C[C@@H]1[C@H](c2ccc(-c3cccnc3)cc2)[C@H](CO)N1C(=O)C1CC1 | -3.1% (inactive)
8 | COc1ccc2c3c([nH]c2c1)[C@H](CO)N(Cc1nccs1)CC31CCN(C(=O)C2CCC2)CC1 | -4.33% (inactive)
9 | O=C(C1CCOCC1)N1CC2(C1)[C@H](c1ccccc1)[C@H](CO)N2Cc1ccc(Cl)cc1 | -1.43% (inactive)
10 | O=C(c1ccncc1)N1C[C@H]2[C@@H](c3ccccc31)[C@H](CO)N2Cc1ccc(F)cc1 | -10.6% (inactive)
11 | COCC#Cc1ccc([C@H]2[C@H]3CN(Cc4ccncc4)CCCCN3[C@H]2CO)cc1 | 13.5% (inactive)
12 | CCCNC(=O)C[C@H]1CC[C@H]2[C@@H](COC[C@H](O)CN2C(=O)CC)O1 | 7.43% (inactive) and 9.67% (inactive)
13 | CN1c2ccc(-c3cccc(F)c3)cc2[C@H]2[C@H](CCN2C(=O)c2cccc(F)c2)[C@H]1CO | -1.71% (inactive)
14 | O=C(C[C@H]1CC[C@@H]2[C@H](COC[C@@H](O)CN2C(=O)Nc2ccc(Cl)cc2)O1)NC1Cc2ccccc2C1 | -5.66% (inactive) and -5.56% (inactive)
15 | O=C(C[C@@H]1CC[C@H]2[C@@H](COC[C@@H](O)CN2C(=O)Nc2ccc(Cl)cc2)O1)NC1Cc2ccccc2C1 | 2% (inactive) and 46.4% (inactive)
16 | COc1ccc2c3c(n(C)c2c1)[C@H](CO)N(C(=O)Cc1ccccc1)CC31CCN(C)CC1 | -5.17% (inactive)
17 | C[C@H](O)C#Cc1cnc2c(c1)C(=O)N([C@H](C)CO)C[C@@H](C)[C@@H](CN(C)C(=O)Nc1ccc(C(F)(F)F)cc1)O2 | 4.02% (inactive)
18 | COc1ccc(S(=O)(=O)NC[C@@H]2CC[C@@H]3[C@@H](CN3Cc3cc(F)ccc3F)O2)cc1 | -8.36% (inactive)
19 | COc1ccccc1C(=O)N1C[C@H]2[C@@H](c3ccccc31)[C@H](CO)N2C(=O)C1CC1 | -5.43% (inactive)
20 | O=C(c1cnccn1)N1CC2(C1)[C@H](c1ccccc1)[C@H](CO)N2C(=O)c1ccccc1 | -0.792% (inactive)

Row | SMILES | growth activity, negative = inhibition
21 | COc1cc(C(=O)NC2CCN(C)CC2)ccc1Nc1ncc2c(n1)N(C1CCC(O)CC1)CCC(=O)N2C (configuration not stated) | -0.491% (inactive)
22 | O=C(C[C@H]1CC[C@H]2[C@@H](COC[C@@H](O)CN2C(=O)Nc2ccc(C(F)(F)F)cc2)O1)NC1Cc2ccccc2C1 | -97.2% (active) and 27.2% (inactive)
23 | CCCNC(=O)C[C@@H]1CC[C@H]2[C@@H](COC[C@H](O)CN2C(=O)Nc2ccc(Cl)c(Cl)c2)O1 | -57.2% (inactive) and -25.4% (inactive)
24 | C/C=C/c1ccc([C@H]2[C@@H](CO)N(C(=O)CC)[C@H]2CN(C)C(=O)C2CC2)cc1 | -2.06% (inactive)
25 | COc1ccc2c3c(n(C)c2c1)[C@H](CO)N(C(=O)c1ccncc1)CC31CCN(CC2CC2)CC1 | -4.02% (inactive)
26 | C[C@H]1CN([C@@H](C)CO)C(=O)c2cc(C#CC3CCCCC3)cnc2O[C@@H]1CN(C)C(=O)Cc1ccccn1 | -14% (inactive)
27 | O=C(CC1CC1)N1[C@@H](CO)[C@@H](c2ccccc2)C12CN(S(=O)(=O)c1ccccc1)C2 | 1.02% (inactive)
28 | Cc1noc(C)c1S(=O)(=O)N(C)C[C@@H]1OCCCC[C@@H](C)Oc2ccc(NC(=O)c3ccccc3)cc2C(=O)N([C@H](C)CO)C[C@H]1C | 5.17% (inactive)
29 | COCC(=O)N1[C@H](CO)[C@H](c2ccccc2C2=CCCCC2)[C@@H]1C#N | -0.454% (inactive)
30 | O=C(CN1CCOCC1)NCC[C@@H]1CC[C@@H](NC(=O)Nc2ccccc2)[C@H](CO)O1 | 0.549% (inactive)
31 | CC(C)C(=O)Nc1ccc2c(c1)C(=O)N(C)[C@@H]1CC[C@@H](CC(=O)NCCc3ccccc3)O[C@H]1CO2 | -2.19% (inactive)
32 | CCCNC(=O)N1CC2(CCN(Cc3ccc(F)cc3)CC2)c2c([nH]c3cc(OC)ccc23)[C@@H]1CO | -2.16% (inactive)
33 | CCCNC(=O)N(C)C[C@H]1Oc2ncc(-c3cccc(C#N)c3)cc2C(=O)N([C@@H](C)CO)C[C@@H]1C | 2.18% (inactive)
34 | COc1cccc(S(=O)(=O)N(C)C[C@@H]2Oc3ncc(-c4cccc(C(=O)N(C)C)c4)cc3C(=O)N([C@H](C)CO)C[C@H]2C)c1 | -3.2% (inactive)
35 | CN1CCCCN2[C@@H](CO)[C@@H](c3ccc(C4=CCCC4)cc3)[C@@H]2C1 | 0.437% (inactive)
36 | CCCNC(=O)C[C@H]1CC[C@H]2[C@@H](COC[C@@H](O)CN2C(=O)Nc2ccc(Cl)c(Cl)c2)O1 | -102% (active) and -6.65% (inactive)
37 | CO[C@@H]1CN(C)C(=O)c2cc(NC(=O)C3CCC3)ccc2OC[C@H](C)N(Cc2ccccn2)C[C@H]1C | -0.0418% (inactive)
38 | CN(C)CC(=O)N[C@@H]1CC[C@H](CC(=O)NCc2ccc(Cl)cc2)O[C@H]1CO | 3.53% (inactive)
39 | CCCc1cn(CC[C@@H]2CC[C@@H](NC(=O)C3CC3)[C@H](CO)O2)nn1 | -2.37% (inactive)
